# Test results published in the supplement of paper PMC8699584.
# Values joined by “and” are separate entries in the source; they are usually repeats but may differ in a detail not shown here. Equal entries are not always repeated. Structures can show the parent of a compound that is named as a salt. ± gives the standard deviation of the averaged measurements.
# What was measured:
# Molm13 = assay: cell viability relative to DMSO control (bortezomib = 0%); higher = less growth inhibition; details: 10 nM; 72 h
# Procedure, shortened: (§1)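 Acute myeloid leukemia cells, 1000 per well in 50 µL, were incubated for 72 h on 384-well plates with 679 approved and investigational compounds, each at a single 10 nM dose. Viability was read by CellTiter-Glo luminescence. Values were expressed as percentages through per-plate linear regression against DMSO-treated (100%) and positive-control-treated (0%) cells.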
# Mv4-11 = assay: as above; details: 10 nM; 72 h
# Procedure, shortened: as §1
SMILES,cell viability (Molm13),cell viability (Mv4-11)
Cc1cnc(NC(=O)Nc2cc(Br)c(C)cc2OC[C@@H]2CNCCO2)cn1,101 ± 11%,109 ± 8.1%
Oc1cccc(Nc2ncc(F)c(Nc3cccc(O)c3)n2)c1,83 ± 15%,96.5 ± 16%
N#Cc1ccc(COc2ccc(-c3cccc4nc(NC(=O)C5CC5)nn34)cc2)cn1 [GLPG0634 analogue],107 ± 8.4%,119 ± 3.4%
Cc1cc(Nc2cc(CN3CCOCC3)c3nc(C)c(Cc4ccc(Cl)cc4F)n3n2)n[nH]1,82.5 ± 8.9%,113 ± 2%
CCn1c(N)c(C(=O)NC)c(=O)c2ccc(C#CC(C)(O)COC)nc21 (stereo unspecified),110 ± 4.6%,115 ± 8.3%
O=C1c2ccccc2C(=O)C1c1ccccc1 [Phenylindione],95.7 ± 6.6%,114 ± 1.8%
COc1cc(CCc2cc(NC(=O)c3ccc(N4CC(C)NC(C)C4)cc3)n[nH]2)cc(OC)c1 (stereo unspecified),102 ± 17%,99.5 ± 2%
CC1(C)CC[C@]2(C(=O)O)CC[C@]3(C)C(=CC[C@@H]4[C@@]5(C)CC[C@H](O[C@@H]6O[C@H](C(=O)O)[C@@H](O)[C@H](O[C@@H]7OC[C@@H](O)[C@H](O)[C@H]7O)[C@H]6O)C(C)(C)[C@@H]5CC[C@]43C)[C@@H]2C1 [Momordin Ic],87.4 ± 13%,106 ± 5%
CN1C(=O)C(Cc2c[nH]c3ccccc23)NC1=S (stereo unspecified) [Necrostatin-1],106 ± 9.9%,93.4 ± 10%
Cc1ccc(Nc2nccc(N(C)c3ccc4c(C)n(C)nc4c3)n2)cc1S(N)(=O)=O [Pazopanib],101 ± 36%,104 ± 4.1%
CC1(C)OC(=O)C=C[C@]2(C)[C@H]3CC[C@@]4(C)[C@H](c5ccoc5)OC(=O)[C@H]5O[C@]54[C@]3(C)C(=O)C[C@@H]12 [Obacunone],108 ± 7.3%,109 ± 19%
NC(=O)c1ccc(N(C(N)=O)c2c(F)cccc2F)nc1-c1ccc(F)cc1F,93.7 ± 5.1%,98.7 ± 8.1%
CCc1cc(-c2n[nH]c(C)c2-c2ccc3c(c2)OCCO3)c(O)cc1O,102 ± 20%,94.9 ± 12%
COc1cc2ncnc(Nc3ccccc3)c2cc1OC,97.1 ± 10%,107 ± 12%
C[C@H]1[C@H](C)CC[C@]2(C(=O)O)CC[C@]3(C)C(=CC[C@@H]4[C@@]5(C)C[C@@H](O)[C@H](O)C(C)(C)[C@@H]5CC[C@]43C)[C@H]12 [Corosolic acid],113 ± 26%,106 ± 11%
CCCCNc1ncc(-c2ccc(CN3CCOCC3)cn2)c(NC2CCC(O)CC2)n1 (stereo unspecified),94.6 ± 6.1%,99.9 ± 5.7%
"Cc1c(CN2CCN(C(=O)[C@H](C)O)CC2)sc2c(N3CCOCC3)nc(-c3cnc(N)nc3)nc12 [Apitolisib (GDC-0980, RG7422)]",108 ± 2.2%,104 ± 14%
c1cc(-c2cnn3cc(-c4ccc(OCCN5CCCCC5)cc4)cnc23)ccn1 [Dorsomorphin dihydrochloride],58.3 ± 6.7%,65.7 ± 3.6%
C#Cc1cccc(Nc2ncnc3cc(OCCOC)c(OCCOC)cc23)c1 [Erlotinib hydrochloride],108 ± 9.8%,121 ± 20%
COc1cc(N2CCC(N3CCN(C)CC3)CC2)ccc1Nc1ncnc(Nc2ccccc2S(=O)(=O)C(C)C)n1,96.5 ± 3.9%,98.6 ± 15%
CC#CC(=O)N1CCC[C@H]1c1nc(-c2ccc(C(=O)Nc3ccccn3)cc2)c2c(N)nccn12 [Acalabrutinib],111 ± 8.4%,125.6 ± 1.1%
CC(C)c1[nH]nc(Cl)c1-c1ccnc(Nc2ccc(N3CCC(N(C)C)CC3)cn2)n1,115 ± 1.8%,112 ± 9.6%
CN(C)C/C=C/C(=O)Nc1cc2c(Nc3ccc(F)c(Cl)c3)ncnc2cc1O[C@H]1CCOC1 [Afatinib (BIBW2992)],87.5 ± 7.3%,97.7 ± 6.9%

SMILES,cell viability (Molm13),cell viability (Mv4-11)
COc1ccc(CNc2nc(N(CCO)CCO)nc3c2ncn3C(C)C)cc1,102 ± 7%,104 ± 8.2%
Nc1ccc(C(=O)Nc2cccc(-c3nc(N4CCOCC4)c4oc5ncccc5c4n3)c2)cn1,104% and 101%,106% and 108%
COC(=O)C1=CC[C@@]23CC[C@@H]([C@@](C)(/C=C/C=C(\C)C(=O)O)OC2=O)[C@@]3(OC(C)=O)CC1 [Pseudolaric Acid B],101 ± 3.5%,104 ± 11%
COc1ncc(-c2ccc3nccc(-c4ccnnc4)c3c2)cc1NS(=O)(=O)c1ccc(F)cc1F,61.5 ± 19%,76.1 ± 1.9%
Cc1ccc(S(=O)(=O)NC(=O)NN2CC3CCCC3C2)cc1 (stereo unspecified) [Gliclazide],98.5 ± 5.5%,113 ± 6.1%
O=C(O)CCC(=O)Nc1ccc(Br)cn1 [Bikinin],92.5 ± 2.2%,99.9 ± 1.9%
CCc1cc2c(=O)c(-c3nc4ccccc4s3)coc2c(CN2CCCCC2)c1O,129 ± 34%,123 ± 5.4%
CCCCCN(CCCOC)C(=O)C(CCC(=O)O)NC(=O)c1ccc(Cl)c(Cl)c1 (stereo unspecified) [Loxiglumide],85.9 ± 4.4%,108 ± 3.1%
COc1ccc(S(=O)(=O)N(C(C)=O)c2ccccc2/C=C/c2cc[n+]([O-])cc2)cc1,98.3 ± 18%,104 ± 27%
Oc1ccc(Nc2nc(-c3ccc(Cl)cc3)cs2)cc1,99.73 ± 0.67%,105.24 ± 0.067%
CCOc1cc2ncc(C#N)c(Nc3ccc(OCc4ccccn4)c(Cl)c3)c2cc1NC(=O)/C=C/CN(C)C [Neratinib(HKI-272)],106 ± 20%,100 ± 3.7%
N#Cc1ccc2[nH]c(O)c(-c3ccc(CN4CCOCC4)cn3)c2c1,112 ± 0.85%,106 ± 5.3%
CC1(C)CNc2cc(NC(=O)c3cccnc3NCc3ccncc3)ccc21 [Motesanib (AMG-706)],106 ± 20%,107 ± 5.2%
C[C@@H]1CCN(C(=O)CC#N)C[C@@H]1N(C)c1ncnc2[nH]ccc12,109% and 101%,99.7% and 105%
O=c1cc(-c2ccc(O)cc2)oc2cc(O)c(O)c(O)c12 [Scutellarein],108 ± 3.9%,100 ± 5.4%
O=C1NC(=O)/C(=C/c2ccc3c(c2)OCO3)S1,96 ± 3%,112 ± 8%
COc1cc2ncnc(Nc3ccc(F)c(Cl)c3)c2cc1OCCCN1CCOCC1 [Gefitinib],114.4 ± 0.96%,120 ± 1.4%
O=C(O)c1cc(NCc2cc(O)ccc2O)ccc1O [Lavendustin C],111 ± 13%,104 ± 1.9%
CC(C)=CCC[C@](C)(O)[C@H]1CC[C@]2(C)[C@@H]1[C@H](O)C[C@@H]1[C@@]3(C)CC[C@H](O)C(C)(C)[C@@H]3[C@@H](O[C@@H]3O[C@H](CO)[C@@H](O)[C@H](O)[C@H]3O[C@@H]3O[C@@H](C)[C@H](O)[C@@H](O)[C@H]3O)C[C@]12C [Ginsenoside Rg2],94.4 ± 23%,93.6 ± 9.2%
C=CC(=O)N1CCC[C@@H](n2nc(-c3ccc(Oc4ccccc4)cc3)c3c(N)ncnc32)C1,95.3 ± 9.3%,93.2 ± 4.6%
COc1ccc(-c2cnc3c(-c4cccc5ncccc45)cnn3c2)cc1,103 ± 12%,103 ± 1.6%
COc1ccc(Cl)c(Nc2nc3ccccc3nc2NS(=O)(=O)c2cccc(NC(=O)C(C)(C)N)c2)c1 [Pilaralisib (XL147)],117 ± 4%,110 ± 11%
Cn1cc(C2=C(c3cn(CCCN)c4ccccc34)C(=O)NC2=O)c2ccccc21 [Bisindolylmaleimide VIII (acetate)],111 ± 18%,119 ± 26%

SMILES,cell viability (Molm13),cell viability (Mv4-11)
Cn1c(=O)n(-c2ccc(C(C)(C)C#N)cc2)c2c3cc(-c4cnc5ccccc5c4)ccc3ncc21,107 ± 2.7%,109 ± 15%
CN1CCN(c2nc(C3=C(c4c[nH]c5ccccc45)C(=O)NC3=O)c3ccccc3n2)CC1 [Sotrastaurin],99 ± 21%,109 ± 11%
CC(C)n1cnc2c(NCc3ccccc3)nc(NCCCO)nc21 [Bohemine],95.3 ± 4.3%,103 ± 13%
N#CC[C@H](C1CCCC1)n1cc(-c2ncnc3[nH]ccc23)cn1 [Ruxolitinib],105 ± 10%,111.1 ± 0.83%
CNC(=O)c1ccc(-c2cnc3ncc(Cc4ccc5ncccc5c4)n3n2)cc1F,109 ± 3.6%,108 ± 6.8%
Cn1cnc2c(F)c(Nc3ccc(Br)cc3Cl)c(C(=O)NOCCO)cc21 [Selumetinib (AZD6244)],106 ± 18%,106 ± 3.2%
C[C@]1(O)C[C@@H](c2nc(-c3ccc4ccc(-c5ccccc5)nc4c3)c3c(N)nccn32)C1 [OSI-906 (Linsitinib)],118 ± 12%,116 ± 12%
O=c1cc(N2CCOCC2)oc2c(-c3ccccc3)cccc12,107 ± 28%,104 ± 16%
COc1cc2nccc(Oc3ccc(NC(=O)Nc4cc(C)on4)c(Cl)c3)c2cc1OC [Tivozanib (AV-951)],96.3 ± 6.1%,96.1 ± 11%
COc1ccc2c(c1)c(C1=C(c3c[nH]c4ccccc34)C(=O)NC1=O)cn2CCCN(C)C,85.4 ± 2%,103 ± 7.6%
CCCCCCCCCCCC(=O)NC[C@]1(C)CCC[C@]2(C)c3ccc(C(C)C)cc3CCC12 (stereo partly specified) [Lauric Acid Leelamide],93 ± 7.2%,104 ± 12%
O=C1NC(=O)/C(=C\c2ccc3nccnc3c2)S1,116 ± 13%,104 ± 13%
CNC(=O)c1cc(Oc2ccc(NC(=O)Nc3ccc(Cl)c(C(F)(F)F)c3)c(F)c2)ccn1 [Regorafenib (BAY 73-4506)],101 ± 7.3%,110.3 ± 0.69%
C[C@@]1(C(=O)Nc2ccc(F)nc2)CCCN1c1nc(Nc2cc(C3CC3)n[nH]2)c2cccn2n1,117 ± 2.5%,127 ± 2.5%
Cc1ccc(-n2nc(C(C)(C)C)cc2NC(=O)Nc2ccc(OCCN3CCOCC3)c3ccccc23)cc1 [Doramapimod],95.877 ± 0.081%,98.1 ± 1.1%
CC(C)c1ccc2oc3nc(N)c(C(=O)O)cc3c(=O)c2c1 [Amlexanox],96.8 ± 11%,92.6 ± 2.2%
C[S+]([O-])c1ccc(-c2nc(-c3ccc(F)cc3)c(-c3ccncc3)[nH]2)cc1 (stereo unspecified),104% and 108% and 110%,110% and 114% and 112%
Cc1c(Cn2c(C)nc3c(C(=O)O)cc(N4CCOCC4)cc32)cccc1C(F)(F)F,102 ± 5.3%,110 ± 17%
Cc1ccc([N+](=O)[O-])cc1S(=O)(=O)N(C)/N=C/c1cnc2ccc(Br)cn12 [PIK-75 (hydrochloride)],94.7 ± 11%,92.2 ± 7.8%
O=C(COc1ccc(Cl)cc1)NC1CCC(NC(=O)COc2ccc(Cl)cc2)CC1 (stereo unspecified),109 ± 1.8%,111 ± 14%
O=C(Nc1ccc(OC(F)(F)F)cc1)c1sccc1NCc1ccnc2ccccc12,111 ± 3.1%,109 ± 6%
C[C@H]1[C@H](C)CC[C@]2(C(=O)O[C@@H]3O[C@H](CO[C@@H]4O[C@H](CO)[C@@H](O[C@@H]5O[C@H](C)[C@H](O)[C@@H](O)[C@H]5O)[C@H](O)[C@H]4O)[C@@H](O)[C@H](O)[C@H]3O)CC[C@]3(C)C(=CC[C@@H]4[C@@]5(C)C[C@@H](O)[C@H](O)[C@@](C)(CO)[C@@H]5CC[C@]43C)[C@H]12 [Asiaticoside],108 ± 13%,114 ± 2.9%
